Experiment [1] concerns the target Peroxisome proliferator-activated receptor delta (Homo sapiens) (UniProt Q03181). Briefly: qHTS assay to identify small molecule agonists of the peroxisome proliferator-activated receptor delta (PPARd) signaling pathway (AID 743212; calls by dose curve). The settings on record: HEK293H PPARd-UAS-bla, beta-lactamase FRET ratio, 17 h; series mostly up to 62.6 µM. Summed up: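 Beta-lactamase reporter read by fluorescence (LiveBLAzer B/G FRET, 2 h, room temperature). Test agents, in DMSO, incubated at 37 C with PPARd-bla HEK293H cells.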
On the technique in general: In qHTS, concentration-response curves come from the screen itself.

A short description of experiment [2]: qHTS assay to identify small molecule antagonists of the peroxisome proliferator-activated receptor delta (PPARd) signaling pathway - cell viability counter screen (AID 743213). Further: nearly all actives have a fitted effect of over 50% in size. The settings on record: PPARd-bla HEK293H viability, CellTiter-Glo luminescence, 17 h; series mostly up to 62 µM. Summed up: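 Luminescence from CellTiter-Glo, added after the bla read and incubated 30 min at room temperature, gives viability of HEK293H PPARd-bla cells exposed to compounds for 17 h at 37 C with 300 nM L165041.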

Experiment [3] deals with Peroxisome proliferator-activated receptor delta (Homo sapiens) (UniProt Q03181). Nature of the experiment: qHTS assay to identify small molecule antagonists of the peroxisome proliferator-activated receptor delta (PPARd) signaling pathway (AID 743215; active means well fitted inhibition curve with a large enough effect in the signal ratio in the repeat runs, not every such curve was filed as active; the % refers to the signal ratio;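 further: cells stimulated with agonist L165041 at 300 nM final during compound exposure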). As to conditions: HEK293H PPARd-UAS-bla, beta-lactamase FRET ratio, antagonist, 17 h; series mostly up to 62 µM. Summed up: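 Here, a reporter line (HEK293H, beta-lactamase under a UAS) measures PPARd signaling. Compounds are tested against agonist L165041 at 300 nM final concentration over 17 h at 37 C, with fluorescence read after substrate.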

Experiment [4] addresses Bile acid receptor (Homo sapiens) (UniProt Q96RI1). Briefly: qHTS assay to identify small molecule antagonists of the farnesoid-X-receptor (FXR) signaling pathway (AID 743217; active means well fitted inhibition curve with a large enough effect in the signal ratio in the repeat runs, not every such curve was filed as active; the % refers to the signal ratio). The settings on record: HEK293T FXR-UAS-bla, beta-lactamase ratio, CDCA-stimulated, 16 h; series mostly up to 62.6 µM. Summed up:
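Test compounds are pin-transferred onto FXR-bla HEK 293T cells, then chenodeoxycholic acid is added at 50 uM final. After 16 h at 37 °C, LiveBLAzer B/G substrate is applied for 2 h at room temperature and fluorescence read.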

Experiment [5] is described as follows: qHTS assay to identify small molecule agonists of the farnesoid-X-receptor (FXR) signaling pathway - cell viability counter screen (AID 743218). Further: nearly all actives have a fitted effect of over 45% in size. Further: potency means the concentration at half of the fitted maximal effect. The settings on record: FXR-bla HEK293T viability, CellTiter-Glo luminescence, 16 h; series mostly up to 62.6 µM. Summed up: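 Quantitative HTS counter screen measuring ATP-based viability via CellTiter-Glo luminescence in HEK 293T cells carrying a UAS-driven beta-lactamase reporter, after 16 h compound exposure at 37 C.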

Experiment [6] deals with Bile acid receptor (Homo sapiens) (UniProt Q96RI1). Briefly: qHTS assay to identify small molecule agonists of the farnesoid-X-receptor (FXR) signaling pathway (AID 743220; active means well fitted activation curve with a large enough effect in the signal ratio in the repeat runs, not every such curve was filed as active; the % refers to the signal ratio). The settings on record: HEK293T FXR-UAS-bla, beta-lactamase FRET ratio, 16 h; series mostly up to 62.6 µM. Summed up:
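FXR-UAS-bla HEK 293T cells carrying a UAS-driven beta-lactamase reporter were plated for 5 h at 37C/5% CO2, then exposed to DMSO-dissolved Tox21 10K compounds for 16 h at 37C. A LiveBLAzer B/G FRET substrate was loaded for 2 h at room temperature before fluorescence reading.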

Experiment [7] can be described thus: qHTS assay to identify small molecule antagonists of the farnesoid-X-receptor (FXR) signaling pathway - cell viability counter screen (AID 743221; active means well fitted cell-killing curve with a large enough effect in the repeat runs, not every such curve was filed as active; further: nearly all actives have a fitted effect of over 50% in size; further: potency means the concentration at half of the fitted maximal effect). The settings on record: FXR-bla HEK293T viability, CellTiter-Glo luminescence, 16 h; series mostly up to 62.6 µM. Summed up:
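After a 5 h settling period, FXR-bla HEK 293T cells receive compound and chenodeoxycholic acid (50 uM final) and incubate 16 h at 37 C; CellTiter-Glo luminescence, read after 30 min at room temperature, reports cell viability.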

Experiment [8] addresses Vitamin D3 receptor (Homo sapiens) (UniProt P11473). Briefly: qHTS assay to identify small molecule agonists of the vitamin D receptor (VDR) signaling pathway (AID 743222; calls by dose curve). As to conditions: HEK293T VDR-UAS-bla, beta-lactamase FRET ratio, 16 h; series mostly up to 63.5 µM. Summed up: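 Tox21 cell reporter format: VDR-bla line, 16 h compound exposure in 5% CO2 at 37C, then fluorescence intensity after 2 h with LiveBLAzer B/G FRET substrate.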

The nature of experiment [9]: qHTS assay to identify small molecule agonists of the vitamin D receptor (VDR) signaling pathway - cell viability counter screen (AID 743224). Further: nearly all actives have a fitted effect of over 50% in size. The settings on record: VDR-bla HEK293T viability, CellTiter-Glo luminescence, 16 h; series mostly up to 62.6 µM. Summed up:
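CellTiter-Glo viability readout on VDR-bla cells, measured after 16 h of compound treatment at 37C in the same wells.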

Experiment [10] can be described thus: qHTS assay to identify small molecule antagonists of the vitamin D receptor (VDR) signaling pathway - cell viability counter screen (AID 743225). Further: nearly all actives have a fitted effect of over 50% in size. As to conditions: VDR-bla HEK293T viability, CellTiter-Glo luminescence, 16 h; series mostly up to 61 µM. Summed up:
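Parallel cytotoxicity test: VDR-UAS-bla HEK 293T, 3 nM (final) 1-alpha,25-dihydroxyvitamin D3 with test compound, 16 h, 37C. Endpoint is CellTiter-Glo luminescence in the same wells.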

Experiment [11] in a line: qHTS assay to identify small molecule agonists of the endoplasmic reticulum stress response signaling pathway (AID 1159516; active means well fitted activation curve with a large enough effect in the signal ratio in the repeat runs, not every such curve was filed as active; the % refers to the signal ratio). As to conditions: ESRE-bla HeLa, ER stress beta-lactamase reporter, 5 h; series mostly up to 61 µM. Summed up: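 Fluorescence at 460 and 530 nm (405 nm excitation) reports beta-lactamase from an ER stress response element in HeLa cells treated 5 hr at 37 C.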

Experiment [12] in a line: qHTS assay to identify small molecule agonists of the endoplasmic reticulum stress response signaling pathway - cell viability counter screen (AID 1159517; calls by dose curve; further: nearly all actives have a fitted effect of over 50% in size). The settings on record: ESRE-bla HeLa viability, CellTiter-Glo luminescence, 5 h; series mostly up to 61 µM. Summed up:
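Cytotoxicity of test compounds toward ESRE-bla HeLa cells was assessed after 5 hr exposure. The luminescent CellTiter-Glo signal was measured 30 min after reagent addition.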

Experiment [13] in a line: qHTS assay to identify small molecule antagonists of the retinoid-related orphan receptor gamma (ROR-gamma) signaling pathway - cell viability counter screen (AID 1159520). Further: nearly all actives have a fitted effect of over 50% in size. The settings on record: Tet-on RORgamma CHO cells viability, ATP luminescence, 16 h; series mostly up to 92.4 µM. Summed up: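 Tet-on ROR gamma CHO cells (1,000/well) were plated 4 hr, given compounds in DMSO for 2 hr at 37 C, then induced with 1 uM final doxycycline for 16 hr. Viability was read as ATP by CellTiter-Glo luminescence after 30 min.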

Experiment [14] concerns the target Nuclear receptor ROR-gamma (Homo sapiens) (UniProt P51449). Nature of the experiment: qHTS assay to identify small molecule antagonists of the retinoid-related orphan receptor gamma (ROR-gamma) signaling pathway (AID 1159521). As to conditions: Tet-on RORgamma CHO cells, RORE-luciferase, 16 h; series mostly up to 92.4 µM. Summed up:
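Decreased RORE-driven luciferase luminescence indicates antagonism. Tet-on RORγ CHO cells received compound, then 1 uM final doxycycline 2 h later; signal read after 16 h incubation.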

The nature of experiment [15]: qHTS assay to identify small molecule agonists of the AP-1 signaling pathway - cell viability counter screen (AID 1159525; calls by dose curve; further: nearly all actives have a fitted effect of over 55% in size). As to conditions: ME-180 AP-1-bla cells viability, ATP luminescence, 5 h; series mostly up to 76.8 µM. Summed up:
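Each titration point was normalised to DMSO and tetra n-octyl ammonium bromide controls. The read was Cell Titer Glo luminescence after 30 min at RT, following 5 h compound exposure of ME-180 AP-1-bla cells at 37 °C.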

Experiment [16] can be described thus: qHTS assay to identify small molecule agonists of the AP-1 signaling pathway (AID 1159526; calls by dose curve). As to conditions: ME-180 (cervical carcinoma) AP-1-bla reporter, beta-lactamase FRET ratio, 5 h; series mostly up to 76.8 µM.
Experiment [17] in a line: qHTS assay to identify small molecule agonists of the peroxisome proliferator-activated receptor delta (PPARd) signaling pathway - cell viability counter screen (AID 743211). Further: nearly all actives have a fitted effect of over 55% in size. As to conditions: PPARd-bla HEK293H viability, CellTiter-Glo luminescence, 17 h; series mostly up to 62.6 µM. Summed up:
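qHTS cell viability: PPARd-bla HEK293H; 17 h cpd, 37C; CellTiter-Glo, luminescence at 30 min RT.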

Experiment [18] has as its target Retinoic acid receptor RXR-alpha (Homo sapiens) (UniProt P19793). Nature of the experiment: qHTS assay to identify small molecule agonists of the RXR signaling pathway (AID 1159527; calls by dose curve; further: nearly all actives have a fitted effect of over 35% in size). As to conditions: HEK293T RXRa-UAS-bla, beta-lactamase ratio, 16 h; series mostly up to 76.8 µM. Summed up: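 16 hr incubation of compound-treated RXR-alpha-UAS-bla HEK 293T cells (2% charcoal-stripped FBS, 37 C) preceded a 2 hr room-temperature LiveBLAzer FRET substrate step and blue/green fluorescence measurement.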

Experiment [19] has as its target Vitamin D3 receptor (Homo sapiens) (UniProt P11473). Briefly: qHTS assay to identify small molecule antagonists of the vitamin D receptor (VDR) signaling pathway (AID 743223; active means well fitted inhibition curve with a large enough effect in the signal ratio in the repeat runs, not every such curve was filed as active; the % refers to the signal ratio). As to conditions: VDR-UAS-bla HEK293T, beta-lactamase FRET ratio, 16 h; series mostly up to 61 µM. Summed up: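 Reporter line VDR-bla; stimulus 1alpha,25-(OH)2 vitamin D3, 3 nM final; compound co-addition, 16 h 37C/5% CO2; LiveBLAzer B/G substrate 2 h RT; fluorescence intensity.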

Inconclusive results are not listed. Activity calls are given as the source filed them. Unless noted, the call rests on the fitted dose curve; in most records, active means well fitted curve in the direction sought with a large enough effect in the repeat runs; inconclusive means weak or mixed curves; inactive means no such curve, though single readings can be large; an effect the other way counts as inactive or inconclusive.

Sequence of Peroxisome proliferator-activated receptor delta (Homo sapiens) (Q03181 whole entry, looked up): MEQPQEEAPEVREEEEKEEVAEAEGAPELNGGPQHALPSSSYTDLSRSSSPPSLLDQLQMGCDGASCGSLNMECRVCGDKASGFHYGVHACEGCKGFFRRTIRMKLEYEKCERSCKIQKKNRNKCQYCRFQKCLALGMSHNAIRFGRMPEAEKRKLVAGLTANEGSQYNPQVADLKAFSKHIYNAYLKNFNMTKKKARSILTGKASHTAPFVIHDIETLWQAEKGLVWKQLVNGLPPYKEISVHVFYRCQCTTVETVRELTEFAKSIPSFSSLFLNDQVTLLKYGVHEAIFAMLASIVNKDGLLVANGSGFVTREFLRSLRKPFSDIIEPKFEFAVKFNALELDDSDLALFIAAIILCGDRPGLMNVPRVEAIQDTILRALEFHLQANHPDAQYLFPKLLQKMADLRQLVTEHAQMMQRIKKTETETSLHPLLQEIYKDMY
Sequence of Vitamin D3 receptor (Homo sapiens) (P11473 whole entry, looked up): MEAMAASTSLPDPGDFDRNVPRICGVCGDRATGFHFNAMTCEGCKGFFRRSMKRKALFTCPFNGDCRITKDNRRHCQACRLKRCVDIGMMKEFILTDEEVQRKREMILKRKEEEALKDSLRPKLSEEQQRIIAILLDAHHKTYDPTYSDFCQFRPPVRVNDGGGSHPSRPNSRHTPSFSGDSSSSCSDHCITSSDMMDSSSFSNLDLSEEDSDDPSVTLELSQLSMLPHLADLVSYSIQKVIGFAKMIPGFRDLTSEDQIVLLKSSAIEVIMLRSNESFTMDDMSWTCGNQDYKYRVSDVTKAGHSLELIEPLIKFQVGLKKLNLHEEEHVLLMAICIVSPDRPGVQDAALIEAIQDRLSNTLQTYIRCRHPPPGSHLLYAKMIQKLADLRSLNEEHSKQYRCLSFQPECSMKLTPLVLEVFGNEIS
Sequence of Bile acid receptor (Homo sapiens) (Q96RI1 whole entry, looked up): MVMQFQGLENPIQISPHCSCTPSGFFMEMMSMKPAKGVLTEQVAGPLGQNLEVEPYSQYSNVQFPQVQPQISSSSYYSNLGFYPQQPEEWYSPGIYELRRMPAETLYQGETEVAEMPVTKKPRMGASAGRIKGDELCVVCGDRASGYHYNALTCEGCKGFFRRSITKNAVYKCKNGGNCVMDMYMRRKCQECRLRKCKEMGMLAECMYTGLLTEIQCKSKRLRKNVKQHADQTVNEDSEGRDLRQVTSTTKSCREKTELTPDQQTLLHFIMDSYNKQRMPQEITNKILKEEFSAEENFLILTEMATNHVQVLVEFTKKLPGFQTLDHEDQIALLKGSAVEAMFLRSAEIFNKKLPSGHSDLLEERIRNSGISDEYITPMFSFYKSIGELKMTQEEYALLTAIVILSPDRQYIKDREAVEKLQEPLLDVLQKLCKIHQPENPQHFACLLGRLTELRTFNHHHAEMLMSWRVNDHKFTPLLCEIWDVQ
Sequence of Retinoic acid receptor RXR-alpha (Homo sapiens) (P19793 whole entry, looked up): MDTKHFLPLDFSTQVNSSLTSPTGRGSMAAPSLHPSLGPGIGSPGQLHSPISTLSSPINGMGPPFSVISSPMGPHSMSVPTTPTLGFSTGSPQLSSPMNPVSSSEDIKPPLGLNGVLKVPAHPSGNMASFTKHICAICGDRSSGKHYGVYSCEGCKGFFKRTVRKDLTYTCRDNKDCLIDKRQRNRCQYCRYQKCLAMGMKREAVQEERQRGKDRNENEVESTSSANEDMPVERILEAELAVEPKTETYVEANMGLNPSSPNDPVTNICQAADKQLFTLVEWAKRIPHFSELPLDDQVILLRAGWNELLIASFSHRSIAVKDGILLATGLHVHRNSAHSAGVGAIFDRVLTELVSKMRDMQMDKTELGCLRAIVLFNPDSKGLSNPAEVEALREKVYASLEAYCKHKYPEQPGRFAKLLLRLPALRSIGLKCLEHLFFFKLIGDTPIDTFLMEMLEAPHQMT

With `BrC(Br)Br`, the Potency result in [1], in experiment [2], in [3], in experiment [4], in experiment [5] and in [7] was “inactive” throughout. The Potency entry in experiment [8], in experiment [9], in [10], in experiment [11], in experiment [12] and in [13] was “inactive” in each case. Also, the Potency result in [14], in [15] and in experiment [16] was “inactive” throughout. In addition, in experiment [6], the result was inactive.
As for `FC(Cl)(Cl)Cl`, the Potency result in [17], in experiment [2], in experiment [4], in experiment [5], in [7] and in experiment [8] was “inactive” throughout. In addition, the Potency entry in experiment [9], in experiment [10], in [11], in experiment [12], in experiment [13] and in experiment [14] was “inactive” throughout. In addition, the Potency entry in experiment [15] and in experiment [16] was “inactive” each time. For the same compound, the outcome in [6] and in experiment [18] was inactive.
As for `CC(C)CCCCCCCOP(=O)(Oc1ccccc1)Oc1ccccc1`, the Potency entry in [3], in [7], in experiment [9], in [10], in [11] and in experiment [12] was “inactive” each time. In experiment [13], the Potency result was “inactive”.
With `COc1ccc(/C(=C/C(=O)N2CCOCC2)c2ccc(Cl)cc2)cc1OC`, the Potency result in experiment [17], in experiment [2], in experiment [7], in experiment [8], in experiment [9] and in experiment [10] was “inactive” each time. Further, the Potency entry in experiment [11], in experiment [12], in experiment [13], in experiment [14], in [15] and in experiment [16] was “inactive” each time. Moreover, the result in [6] was inactive.
`CCCCCCCCCCCCBr`: the Potency entry in [17], in experiment [1], in [2], in experiment [8], in experiment [19] and in [9] was “inactive” throughout. Further, the Potency result in experiment [11], in [12], in [13], in experiment [14], in experiment [15] and in experiment [16] was “inactive” throughout. In addition, the Potency in experiment [5] is 13.8 µM (active); in [7], 43.6 µM (active).

Values taken from PubChem BioAssay (Tox21).
